Rows were chosen to be rich in hits. Some 3.9% of all compounds tested hit in one or more screens of this group.
VDR inh: blocks the human vitamin D receptor; P11473; VDR-SRC2-3 peptide fluorescence polarization, 2 h; Potency, µM, for the others: max response, negative = inhibition, usual class: inhibitors; 400,000 tested, 0.93% active; AID 504847; also: % is scaled to controls: 0 for no effect and ±100 for the full control effect
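Fluorescence polarization assay of small-molecule disruption of VDR binding to coregulator peptide SRC2-3. Compounds and controls pin-transferred, then read after 2 h incubation at ambient room temperature.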
BRCA1 expr act: increases BRCA1 expression | MCF7-BRCA1-FFLuc reporter, luminescence, 48 h; response scale: scaled: vehicle 0%, 10 µM genistein 100% | Potency, µM (highest dose often 46.1 µM), without a hit: top-dose activation, hits mostly activators | 380,000 tested, 1.1% active | AID 624202; also: nearly all actives have a fitted effect of over 80% in size
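Using MCF7 cells harboring a BRCA1 firefly luciferase reporter, plated 2 h before compound pinning, the screen measured luminescence after 48 h incubation. Responses were normalized to DMSO and 10 microM genistein, then fitted for concentration-effect.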
PLK1 PBD block: PLK1 (human) polo-box domain binding inhibition; P53350; Plk1 PBD binding of FITC phosphopeptide, fluorescence polarization; Potency, µM, inactives show max response, negative = inhibition, hits mostly inhibitors; 360,000 tested, 2.8% active; AID 720504; also: series mostly up to about 57 µM; % is scaled to controls: 0 for no effect and ±100 for the full control effect; nearly all actives have a fitted effect of over 65% in size
Tb PFK block: T. brucei PFK enzyme inhibition. 330,000 tested, 0.17% active. T. brucei PFK, ADP-Glo luminescence. Potency, µM (series often up to 57.5 µM), without a hit: at the highest dose activity, negative = inhibition, hits mostly inhibitors. O15648. AID 485367;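 also: 0% = uninhibited 1x PFK enzyme wells and -100% = no-enzyme wells; nearly all actives have a fitted effect of over 60% in size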
Target sequence (O15648 whole entry, looked up): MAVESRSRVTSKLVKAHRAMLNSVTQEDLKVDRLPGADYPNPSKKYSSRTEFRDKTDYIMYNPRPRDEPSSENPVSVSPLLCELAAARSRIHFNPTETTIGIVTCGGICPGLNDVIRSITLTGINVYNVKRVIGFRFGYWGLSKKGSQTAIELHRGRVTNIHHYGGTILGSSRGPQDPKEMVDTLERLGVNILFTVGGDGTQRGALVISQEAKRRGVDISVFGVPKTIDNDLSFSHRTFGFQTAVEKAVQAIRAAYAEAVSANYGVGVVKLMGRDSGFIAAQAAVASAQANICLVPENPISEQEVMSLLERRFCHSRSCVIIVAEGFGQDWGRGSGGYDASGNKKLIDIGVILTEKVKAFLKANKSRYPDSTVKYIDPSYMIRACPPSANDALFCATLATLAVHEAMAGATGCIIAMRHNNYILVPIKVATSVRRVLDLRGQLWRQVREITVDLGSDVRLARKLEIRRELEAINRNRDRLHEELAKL
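In TEA buffer at pH 8.0 with 5 mM MgCl2, enzyme (1.25 nM) converted F6P (0.5 mM) and ATP (0.1 mM) for 45 min at room temperature. ADP product was read by luciferase luminescence.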
Starred values were filed as active, the others as inactive; ? = inconclusive; . = no result shown; ! = not confirmed by another sample. Calls follow the shape of the dose curve; as a rule, active = well fitted curve in the direction sought with a large enough effect; inconclusive = small, poorly fitted or top-dose-only effect, or another doubt; inactive = no such curve, though single readings can be large; an effect the other way counts as inactive or inconclusive. Potency is read from the fitted curve at half-maximal effect.

SMILES	VDR inh	BRCA1 expr act	PLK1 PBD block	Tb PFK block
NCCc1cc(O)c(O)cc1O	89.1µM*	20.3%	15µM*	.
CCCCCn1c(SCCCC)nc2c1c(=O)[nH]c(=O)n2C	?	-41.9%	26.7µM*	-0.6%
O=C(CCl)Nc1nccs1	16.7%	-52.6%	-8.8%	-3.7%
Nc1ncnc2c1ccn2[C@@H]1O[C@H](CO)[C@@H](O)[C@H]1O	12.1%	-84.5%	0.7%	.
CCCCC1(C2CCCC2)Cc2cc(OCCCC(=O)O)c(Cl)c(Cl)c2C1=O (centres undefined)	39.8µM*	.	.	.
CN1C(=O)C(=Cc2ccc(N3CCCCCC3)cc2)C(=O)N(C)C1=O	3.4%	0.0%	1.5µM*	-20.4%
COc1ccc(-c2nc3ccccc3c(=O)o2)cc1	7.9%	14.1µM*	-8.5%	28.5%
COC1=CC2C3Cc4ccc(OC)c(O)c4[C@]2(CCN3C)CC1=O (some centres undefined)	2.2%	.	.	.
CC(C)CN1CC2(CCN(C(=O)c3ccncc3)CC2)C1	-1.4%	.	.	.
CN1CCC(OC(=O)Cc2ccccc2)CC1	6.0%	2.4%	-10.0%	0.9%
Cc1cc(OCC(=O)NCc2cccnc2)c2c3c(c(=O)oc2c1)CCCC3	-18.2%	-28.5%	-1.4%	0.6%
Cc1ccc(-n2c(-c3nn(C)c(C)c3Cl)n[nH]c2=S)cc1	3.9%	2.1%	29.9µM*	0.4%
CCOc1ccc(CN(CCc2ccc3c(c2)OCO3)Cc2ccc(CC)cc2)cc1	-18.6%	.	.	.
COc1ccc(C(=O)O[C@H]2CC[C@@]3(C)C4CCC5[C@]6(O)C[C@H](O)[C@@]7(O)C(CN8C[C@@H](C)CC[C@H]8[C@@]7(C)O)[C@]6(O)C[C@@]53O[C@@]42O)cc1OC (some centres undefined)	2.6%	.	.	.
Cc1cc(/C=C2\C(=O)NC(=O)N(c3cccc(F)c3)C2=O)c(C)n1-c1cc(C(=O)O)cc(C(=O)O)c1	8.6%	-7.7%	?	-12.9%
COc1cccc(N2C(=O)NC(=O)/C(=C/c3ccc4c(c3)Cc3ccccc3-4)C2=O)c1	?	?	3.36µM*	0.5%
Oc1ccc2c(c1)[C@@]13CCCCC1[C@@H](C2)N(CC1CCC1)CC3 (some centres undefined)	-2.1%	.	.	.
Cc1ccc(CCNC(=O)C2CCCN(Cc3nc(-c4cccc(Cl)c4)oc3C)C2)cc1 (centres undefined)	89.1µM*	.	.	.
Cc1cccc(N2C(=O)NC(=O)/C(=C\c3ccc(N4CCOCC4)cc3)C2=O)c1	-11.2%	0.3%	9.47µM*	-1.6%
CN(C)c1ccc(/C=C2\C(=O)NC(=O)N(CCc3ccc(F)cc3)C2=O)cc1	39.8µM*	-10.7%	1.06µM*	-5.4%
COc1ccc(-c2cc(=O)c3c(OC)c(OC)c(OC)cc3o2)cc1	-20.9%	-14.7%	0.2%	-3.6%
O=S1(=O)N(Cc2ccccc2)CCCN1Cc1ccc(F)cc1Cl	-3.4%	.	.	.
Cc1ccc(NC(=O)CN2C(=O)CN=C(c3ccccc3)c3ccccc32)cc1	19.7%	.	.	.
Cc1ccc([N+](=O)[O-])cc1N	-12.5%	-14.0%	?	?
CCOC(=O)c1c(NC(NC(=O)CF)C(Cl)(Cl)Cl)sc2c1CCCC2 (centres undefined)	44.7µM*	-5.1%	11.9µM*	0.4%
SMILES	VDR inh	BRCA1 expr act	PLK1 PBD block	Tb PFK block
CCOc1cc(-c2c(C#N)c(=O)[nH]c3c2c(C)nn3-c2ccc(F)cc2)ccc1O	3.5%	-42.3%	?	5.1%
C/C(=C/CCC(C)[C@H]1CC[C@@]2(C)C3=C(CC[C@]12C)[C@@]1(C)CCC(=O)C(C)(C)[C@@H]1CC3)C(=O)O (some centres undefined)	?	-1.1%	13.4µM*	-10.8%
COc1ccc(/C=C2/C(=O)NC(=O)N(c3ccccc3)C2=O)cc1CN1C(=O)c2ccccc2C1=O	79.4µM*	-1.1%	5.97µM*	1.0%
CC1=C(C(=O)O)N2C(=O)C(NC(=O)c3nn(C)cc3[N+](=O)[O-])C2SC1 (centres undefined)	?	10.4%	33.6µM*	1.0%
CN(C)c1ccc(/C=C2/C(=O)NC(=O)N(Cc3ccco3)C2=O)cc1	?	-12.2%	1.89µM*	0.5%
CCC(=O)OC1(c2ccccc2)CCN(C)CC1C (centres undefined)	-24.0%	9.6%	23.8µM*	-1.2%
Oc1cc2c(cc1O)[C@H]1c3ccccc3CN[C@@H]1CC2	.	-1.9%	.	2.39µM*
C[C@]12CC[C@@H]3[C@@H](CCC4=CC(=O)CC[C@@H]43)[C@@H]1CC[C@@H]2OC(=O)CCc1ccccc1	-17.2%	.	.	.
Cn1cccc1/C=C1\C(=O)NC(=O)N(CCC2=CCCCC2)C1=O	-0.1%	-1.6%	-12.3%	-6.2%
CCN(c1ccc(C(O)(C(=O)OC)C(F)(F)F)cc1)S(=O)(=O)c1ccccc1 (centres undefined)	3.0%	-6.1%	26.7µM*	3.7%
CCn1cnc2c(Nc3cccc(Cl)c3)nc(N[C@@H]3CCCC[C@@H]3N)nc21	13.9%	.	.	.
O=C1Nc2ccccc2C2(CCN(CCc3ccc(C(F)(F)F)cc3)CC2)O1	2.1%	.	.	.
Cc1ccc(/C=C2/C(=O)NC(=O)N(CCc3ccc(F)cc3)C2=O)o1	73.4%	-13.5%	0.844µM*	1.4%
CN1C(CC(=O)c2ccccc2)CCCC1CC(O)c1ccccc1 (centres undefined)	89.1µM*!	0.2%	-11.6%	2.0%
CCCN1CCc2cc(O)cc3c2C1Cc1ccc(O)c(O)c1-3 (centres undefined)	25.1µM*	.	.	.
CN1C(=O)C(=Cc2ccccc2OCCOc2ccc([N+](=O)[O-])cc2)C(=O)N(C)C1=O	?	22.8%	2.99µM*	-9.9%
CCN(CC)c1ccc(N=Cc2c(O)[nH]c(=O)[nH]c2=O)cc1	79.4µM*	-43.8%	-9.2%	-0.5%
CC(=O)C(Sc1ncnc2c1nnn2-c1ccc(F)cc1)C(=O)N(C)C (centres undefined)	50.1µM*	51.0%	23.8µM*	-4.1%
CCCCC/C=C\C/C=C\C/C=C\C/C=C\CCCC(=O)O	7.94µM*!	.	.	-6.6%
CN1CCN(Cc2ccc(N)cc2)CC1	-5.1%	-3.5%	6.7%	-0.6%
O=C(CCS(=O)(=O)c1ccc(Br)cc1)N1CCC2(CC1)OCCO2	5.0%	62.0%	-8.3%	-8.3%
C/C=C1\C[N@@+]2(C)CC[C@@]34C(=C(C=O)[C@H]1C[C@H]32)Nc1ccccc14	6.2%	.	.	.
C=CCN1CCC23c4c5ccc(O)c4OC2/C(=N/N=C2\CCC4(O)C6Cc7ccc(O)c8c7C4(CCN6CC=C)C2O8)CCC3(O)C1C5 (centres undefined)	-11.9%	.	.	.
Nc1c(Br)cc2c3c(cccc13)-c1ccccc1-2	28.2µM*	-34.9%	-20.6%	.
CCOc1ccc(N2C(=O)NC(=O)/C(=C\c3ccc(N4CCOCC4)cc3C)C2=O)cc1	?	-2.8%	6.7µM*	-28.3%
CN(C)C1(CNC(=O)c2ccc(NS(=O)(=O)c3ccc(Cl)c(Cl)c3)cc2)CCCCC1	-3.2%	-1.5%	-4.0%	-0.6%
